We go through 8 sequences from PMC8384837, “Expanding the binding specificity for RNA recognition by a PUF domain”.

Experiment in all cases: yeast three-hybrid, YBZ-1, SC-Leu-His + 0.5 mM 3-AT, 4 days
What all share (conditions): tags: N-Gal4 AD-HA kept; label: inside an RPR1-promoter hybrid RNA with tandem MS2 sites; ssRNA

For one test, the target named is PUM1 PUF domain R5-PRS (Homo sapiens, UniProt Q14671 828-1176, C1007P;Q1011S). An outline of the steps:
(§1)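 A centromeric plasmid in strain YBZ-1 co-expressed Pumilio-1 PUF domain libraries, randomized at the three base-contacting residues of each repeat, with matching RNA elements; the strain carries a LexA–MS2 coat fusion and a HIS3 reporter. After four days on SC-Leu (input) or SC-Leu-His + 0.5 mM 3-AT (selection), the repeat regions were PCR-amplified and Illumina-sequenced. The interaction score is the log change in variant frequency from input to selection, using log2 and a pseudocount of 1 where absent.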

The target in another test is PUM1 PUF domain R5-KWA (Homo sapiens, UniProt Q14671 828-1176, C1007K;R1008W;Q1011A). An outline of the steps: as §1
The target of a further test is PUM1 PUF domain R5-MYC (Homo sapiens, UniProt Q14671 828-1176, C1007M;R1008Y;Q1011C). An outline of the steps:
as §1

In a further test the target is PUM1 PUF domain R8-KYK (Homo sapiens, UniProt Q14671 828-1176, N1122K;Q1126K). The gist of the method: as §1
The next test addresses PUM1 PUF domain R8-GHR (Homo sapiens, UniProt Q14671 828-1176, N1122G;Y1123H;Q1126R). The gist of the method:
as §1

For the next test, the target named is PUM1 PUF domain R8-RYW (Homo sapiens, UniProt Q14671 828-1176, N1122R;Q1126W). An outline of the steps:
as §1

The target of the next test is PUM1 PUF domain R1-KLC (Homo sapiens, UniProt Q14671 828-1176, S863K;R864L;Q867C). The gist of the method:
as §1

In the next test the target is PUM1 PUF domain R7-ENR (Homo sapiens, UniProt Q14671 828-1176, S1079E;E1083R). The gist of the method:
as §1

A further test deals with PUM1 PUF domain R3-SNR (Homo sapiens, UniProt Q14671 828-1176, C935S;R936N;Q939R). An outline of the steps:
as §1

The target of another test is PUM1 PUF domain R5-KYC (Homo sapiens, UniProt Q14671 828-1176, C1007K;R1008Y;Q1011C). The gist of the method: as §1

Consider “GGCUAGAACUAGUGGAUCCCCCGGCGCCCGGCGGCUCGAGCCCGGGUAAGUGUGAAUAGUCUGCAUGCCGCCGGGCGCCAUGCCUGCAGGUCGACUCUAGAAAACAUG”, for which the binding signal with PUM1 PUF domain R5-PRS is 1.55 log2 enrichment (interaction score); with PUM1 PUF domain R5-KWA, 2.43 log2 enrichment (interaction score); in the test with PUM1 PUF domain R5-MYC, 4.74 log2 enrichment (interaction score).

For the sequence “GGCUAGAACUAGUGGAUCCCCCGGCGCCCGGCGGCUCGAGCCCGGGUAAGCGUAAAUAGUCUGCAUGCCGCCGGGCGCCAUGCCUGCAGGUCGACUCUAGAAAACAUG”, the binding signal with PUM1 PUF domain R8-KYK was 3.86 log2 enrichment (interaction score); in the test with PUM1 PUF domain R8-GHR, 3.27 log2 enrichment (interaction score); with PUM1 PUF domain R8-RYW, 5.69 log2 enrichment (interaction score).

Consider “GGCUAGAACUAGUGGAUCCCCCGGCGCCCGGCGGCUCGAGCCCGGGUAAGUGUAAAUUGUCUGCAUGCCGCCGGGCGCCAUGCCUGCAGGUCGACUCUAGAAAACAUG”, for which, in the test with PUM1 PUF domain R1-KLC, the binding signal is 5.07 log2 enrichment (interaction score).

As for “GGCUAGAACUAGUGGAUCCCCCGGCGCCCGGCGGCUCGAGCCCGGGUAAGUCUAAAUAGUCUGCAUGCCGCCGGGCGCCAUGCCUGCAGGUCGACUCUAGAAAACAUG”, in the test with PUM1 PUF domain R7-ENR, the binding signal is 3.14 log2 enrichment (interaction score).

Consider “GGCUAGAACUAGUGGAUCCCCCGGCGCCCGGCGGCUCGAGCCCGGGUAAGUGUAAGUAGUCUGCAUGCCGCCGGGCGCCAUGCCUGCAGGUCGACUCUAGAAAACAUG”, for which the binding signal with PUM1 PUF domain R3-SNR is 0.8 log2 enrichment (interaction score).

As for “GGCUAGAACUAGUGGAUCCCCCGGCGCCCGGCGGCUCGAGCCCGGGUAAGUGUUAAUAGUCUGCAUGCCGCCGGGCGCCAUGCCUGCAGGUCGACUCUAGAAAACAUG”, the binding signal is 2.86 log2 enrichment (interaction score) in the test with PUM1 PUF domain R5-MYC and 5.51 log2 enrichment (interaction score) with PUM1 PUF domain R5-KYC.

In the case of “GGCUAGAACUAGUGGAUCCCCCGGCGCCCGGCGGCUCGAGCCCGGGUAAGUGUAAUUAGUCUGCAUGCCGCCGGGCGCCAUGCCUGCAGGUCGACUCUAGAAAACAUG”, the binding signal in the test with PUM1 PUF domain R3-SNR is 3.93 log2 enrichment (interaction score).

In the case of “GGCUAGAACUAGUGGAUCCCCCGGCGCCCGGCGGCUCGAGCCCGGGUAAGUGUAAAUAGUCUGCAUGCCGCCGGGCGCCAUGCCUGCAGGUCGACUCUAGAAAACAUG”, the binding signal in the test with PUM1 PUF domain R8-KYK was 2.92 log2 enrichment (interaction score); in the test with PUM1 PUF domain R5-PRS it was 4.36 log2 enrichment (interaction score); in the test with PUM1 PUF domain R8-GHR it was 1.48 log2 enrichment (interaction score); with PUM1 PUF domain R8-RYW it was 4.31 log2 enrichment (interaction score); with PUM1 PUF domain R5-KYC it was 5.13 log2 enrichment (interaction score).
